Measured values reported in PubChem BioAssay (Tox21).
Results filed as inconclusive are left out. Values without a mark were called inactive. Activity calls are given as the source filed them. Calls follow the shape of the dose curve; as a rule, active = well fitted cell-killing curve with a large enough effect in the repeat runs; inconclusive = weak or mixed curves, or effect the other way; inactive = flat fitted curve, though single readings scatter. Positions of bridges follow the written chain, without caps; N, C: chain ends. Non-standard residues stand in square brackets, D forms with d. Residues, ends and D or L forms follow the SMILES beside them. *: point of attachment. X2 = CC[C@H](C)CCCCC(=O)*; Dab = NCC[C@H](N)C(=O)O

experiment: qHTS assay to identify small molecule that activate the aryl hydrocarbon receptor (AhR) signaling pathway - cell viability counter screen (AID 743086); conditions: HepG2-AhR-luc viability, CellTiter-Fluor, 24 h; series mostly up to 70.3 µM; viability change, negative = cytotoxic: at the top concentration; also: nearly all actives have a fitted effect of over 45% in size;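 as to viability change, negative = cytotoxic: HepG2 liver cells carrying the AhR DRE luciferase reporter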
From the text: U.S. Tox21 Program National Center for Advancing Translational Sciences [NCATS] NIH Chemical Genomics Center [NCGC] U.S. Environmental Protection Agency [EPA] National Institutes of Environmental Health Sciences [NIEHS] National Toxicology Program [NTP] U.S. Food and Drug Administration [FDA] Tox21 Assay overview: The Aryl hydrocarbon Receptor (AhR), a member of the family of basic helix-loop-helix transcription factors, is crucial to adaptive responses to environmental changes. AhR mediates cellular responses to environmental pollutants such as aromatic hydrocarbons through induction of phase I and II enzymes but also interacts with other nuclear receptor signaling pathways A cell based HepG2-AhR-luc assay (HG2L7.5c1 cell line, developed by Dr. Michael S. Denison, University of California at Davis) was used to assess the activation of AhR. HepG2 (human hepatocellular carcinoma) cells were stably transfected with an Ah receptor-responsive firefly luciferase reporter gene plasmid containing 20 dioxin responsive elements and luciferase reporter gene. Increased luciferase activity can be used to identify the compounds that induce AhR activation. The cytotoxicity of the compounds screened against the HepG2-AhR-luc cell line was tested in parallel by measuring the cell viability using CellTiter-Fluor assay in the same wells.
Tox21 Assay Protocol Summary: 4000 cells in 5 uL/well were dispensed into white wall/solid bottom 1536-well plates using a Multidrop Combi (Thermo Fisher Scientific Inc., Waltham, MA) dispenser. After the assay plates were incubated at 37C for 5 h, 23 nL of compound or DMSO vehicle was transferred to the assay plates by a pintool station (Kalypsys, San Diego, CA). The plates were incubated at 37C for 24 hr. For cell viability measurement, 1 ul/well of CellTiter-Fluor reagent (Promega, Madison, WI) was added into the assay plates using a Flying Reagent Dispenser (FRD) (Aurora Discovery, CA),and then the assay plates were incubated at 37C for 30 min. The fluorescence intensity in the plates was measured using a ViewLux plate reader (PerkinElmer, Shelton, CT), followed by the addition of 4 uL of ONE-Glo Luciferase Assay reagent (Promega) using an FRD (Aurora Discovery). After the assay plates were incubated at room temperature for 30 min, luminescence intensity was measured using a ViewLux plate reader (Perkin Elmer).
% is scaled to controls: 0 for no effect and ±100 for the full control effect; potency is read from the fitted curve at half-maximal effect.

| Structure (SMILES) | viability change, negative = cytotoxic | Potency |
| --- | --- | --- |
| CC(O)CN(C)C (stereo not given) | 5.64% | – |
| O=c1oc2cc(O)ccc2s1 | 7.61% | – |
| CCC[C@@H]1C[C@@H](C(=O)N[C@@H]([C@H]2O[C@H](SC)[C@H](O)[C@@H](O)[C@H]2O)[C@H](C)Cl)N(C)C1 | -1.15% | – |
| CS(=O)(=O)OCCCNCCCOS(C)(=O)=O | 14.5% | – |
| CC(CN1c2ccccc2Sc2cccnc21)N(C)C (stereo not given) | -27.2% | – |
| CCOC(=O)c1cc(-c2ccccc2)nc2ccc(C)cc12 | 6.49% | – |
| CC[C@@H](C(=O)[C@@H](C)[C@@H](O)[C@H](C)[C@@H]1O[C@@H]([C@@H](CC)C(=O)O)CC[C@@H]1C)[C@H]1O[C@]2(C=C[C@@H](O)[C@]3(CC[C@@](C)([C@H]4CC[C@](O)(CC)[C@H](C)O4)O3)O2)[C@H](C)C[C@@H]1C | -10.8% | – |
| CCOC(=O)Oc1c(OC)cc(C(=O)O[C@@H]2C[C@@H]3CN4CCc5c([nH]c6cc(OC)ccc56)[C@H]4C[C@@H]3[C@H](C(=O)OC)[C@H]2OC)cc1OC | 0.562% [at 32.5 µM] | – |
| COc1cc(NCCCC(C)N)c2ncccc2c1 (stereo not given) | -19.4% | – |
| COc1ccc(-c2noc(CC(=O)O)c2-c2ccc(OC)cc2)cc1 | -0.531% | – |
| Nc1nc(=O)n([C@@H]2CS[C@H](CO)O2)cc1F | 0.924% | – |
| O=C(Cc1cccs1)N[C@@H]1C(=O)N2C(C(=O)[O-])=C(C[n+]3ccccc3)CS[C@H]12 | 4.19% | – |
| CCC(C)(C)OC(=O)N[C@@H](Cc1c[nH]c2ccccc12)C(=O)N[C@@H](CCSC)C(=O)N[C@@H](CC(=O)O)C(=O)N[C@@H](Cc1ccccc1)C(N)=O | 8.64% | – |
| COc1ccc(C[C@H](C)NC[C@@H](O)c2ccc(O)c(NC=O)c2)cc1 | -29.8% | – |
| CS(=O)(=O)c1ccc(C2=C(c3ccccc3)C(=O)OC2)cc1 | -2% | – |
| CCC[C@@]1(CCc2ccccc2)CC(O)=C([C@H](CC)c2cccc(NS(=O)(=O)c3ccc(C(F)(F)F)cn3)c2)C(=O)O1 | -8.86% | – |
| CC[C@H](C)CCCCC(=O)N[C@@H](CCN)C(=O)N[C@H](C(=O)N[C@@H](CCN)C(=O)N[C@H]1CCNC(=O)[C@H]([C@@H](C)O)NC(=O)[C@H](CCN)NC(=O)[C@H](CCN)NC(=O)[C@H](CC(C)C)NC(=O)[C@@H](CC(C)C)NC(=O)[C@H](CCN)NC1=O)[C@@H](C)O (X2-[Dab]T[Dab][Dab][Dab][dL]L[Dab][Dab]T; lactam 4-C) | 3.24% | – |
| CCOC(=O)Cc1cccc(-c2cc(CCCCCCc3ccc(O[C@H]4O[C@H](COC(C)=O)[C@@H](OC(C)=O)[C@H](OC(C)=O)[C@@H]4OC(C)=O)c(-c4cccc(CC(=O)OCC)c4)c3)ccc2O[C@H]2O[C@H](COC(C)=O)[C@@H](OC(C)=O)[C@H](OC(C)=O)[C@@H]2OC(C)=O)c1 | 18.2% | – |
| C=C1CC[C@@H]2[C@](C)(CO)[C@H](O)CC[C@@]2(C)[C@@H]1C/C=C1/C(=O)OC[C@H]1O | -4.43% | – |
| CCCCCCCCCCCCCCCC(=O)OC[C@@H](NC(=O)C(Cl)Cl)[C@H](O)c1ccc([N+](=O)[O-])cc1 | 15.1% | – |

| Structure (SMILES) | viability change, negative = cytotoxic | Potency |
| --- | --- | --- |
| CCCN(CC)C(CC)C(=O)Nc1c(C)cccc1C (stereo not given) | 10.8% | – |
| CCSc1ccc2c(c1)N(CCCN1CCN(C)CC1)c1ccccc1S2 | -0.827% [at 32.5 µM] | – |
| CCC(Cc1c(I)cc(I)c(O)c1I)C(=O)O (stereo not given) | -0.958% | – |
| C=C[C@]1(C)C[C@@H](OC(=O)CSC(C)(C)CNC(=O)[C@H](N)C(C)C)[C@]2(C)[C@H](C)CC[C@]3(CCC(=O)[C@H]32)[C@@H](C)[C@@H]1O | – | 3.76 µM (active) |
| CNc1cc(OC)c(C(=O)N[C@H]2CCN(Cc3ccccc3)[C@H]2C)cc1Cl | -5.29% | – |
| NNc1nnc(Cc2ccncc2)c2ccccc12 | 1.59% | – |
| CC1(C)S[C@@H]2[C@H](NC(=O)C3(N)CCCCC3)C(=O)N2[C@H]1C(=O)O | 14.8% | – |
| N[C@@H](C(=O)N[C@@H]1C(=O)N2C(C(=O)O)=C(Cl)CC[C@H]12)c1ccccc1 | -10.5% | – |
| CN1[C@@H]2CC[C@H]1CC(OC(c1ccccc1)c1ccccc1)C2 (stereo not given in full) | -19.2% | – |
| CCCC(=O)Nc1ncnc2c1ncn2[C@@H]1O[C@@H]2COP(=O)(O)O[C@H]2[C@H]1OC(=O)CCC | 1.77% | – |
| OCCO[C@@H]1[C@@H](O)[C@H](O)[C@@H](CO)O[C@@H]1O | 27.5% | – |
| N[C@@H](C(=O)N[C@@H]1C(=O)N2C(C(=O)O)=C(CSc3cn[nH]n3)CS[C@H]12)c1ccc(O)cc1 | 14.2% | – |
| CO[C@H]1C[C@@H]2CC[C@@H](C)[C@@](O)(O2)C(=O)C(=O)N2CCCC[C@H]2C(=O)O[C@H]([C@H](C)C[C@@H]2CC[C@@H](OCCO)[C@H](OC)C2)CC(=O)[C@H](C)/C=C(\C)[C@@H](O)[C@@H](OC)C(=O)[C@H](C)C[C@H](C)/C=C/C=C/C=C/1C | – | 11.9 µM (active) |
| Cc1c(Cl)cccc1Nc1ncccc1C(=O)O | 3.24% | – |
| Cc1nc(NS(=O)(=O)c2ccc(N)cc2)nc(C)c1Br | 2.99% | – |
| COc1cc(Br)c(C[N+]2(CCOCCC3CCC4CC3C4(C)C)CCOCC2)cc1OC (stereo not given) | -1.53% | – |
| C[C@@H](O)[C@H]1C(=O)N2C(C(=O)[O-])=C(SC3Cn4cnc[n+]4C3)[C@H](C)[C@H]12 (stereo not given in full) | 11.5% | – |
| CN[C@@H]1[C@@H](O)[C@@H](O[C@@H]2[C@@H](O)[C@H](OC3OC(CN)=CCC3N)[C@@H](N)C[C@H]2N)OC[C@]1(C)O (stereo not given in full) | 4.82% [at 32.5 µM] | – |
| CCCCCCCCCCCCCCCCCCOP(=O)([O-])OC1CC[N+](C)(C)CC1 | 12% [at 32.5 µM] | – |
| CC(=O)OC[C@H]1O[C@@H](O[C@H]2[C@H](O)[C@@H](OC(=O)c3ccccc3C(=O)O)[C@H](O)O[C@@H]2COC(C)=O)[C@H](O)[C@@H](OC(=O)c2ccccc2C(=O)O)[C@@H]1O | -2.67% | – |
